Measurements published in PubChem BioAssay AID1159580 (chemical genetic matrix, 2015).
Values joined by “and” are separate entries in the source; they are usually repeats but may differ in a detail not shown here. Equal values may be shown once. About 2,000 (36%) of roughly 5,500 compounds were called active. Not shown: some 18% with an inconclusive outcome. Rule as the data show it: active = normalized growth mostly below about 0.91 (no sharp cut-off); inconclusive = no clear call, values can overlap the other calls; inactive = mostly above about 0.92. This is one part of the list.

Test: chemical genetic growth profiling, strain panel (AID 1159580);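 also: tested at 20 µM; growth read once vehicle control cultures reached saturation at 30 °C; 1 = growth at the plate median or of vehicle wells; lower values mean less growth of the strain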
Conditions: S. cerevisiae deletion strains, growth OD

Measured: normalized growth

N=C(N)N
inactive: locus YAL013W, strain DEP1, hits give low values 1.01 | locus YAL021C, strain ccr4, hits give low values 0.995 | locus YAL026C, strain drs2, hits give low values 0.994 | locus YAL030W, strain snc1, hits give low values 0.993 | locus YBL061C, strain skt5, hits give low values 0.992 | locus YBR009C, strain hhf1, hits give low values 1.01 | locus YBR021W, strain FUR4, hits give low values 1.03 | locus YBR023C, strain chs3, hits give low values 1.01 | locus YBR171W, strain sec66, hits give low values 0.977 | locus YBR229C, strain ROT2, hits give low values 0.999 | locus YBR231C, strain swc5, hits give low values 0.98 | locus YBR279W, strain paf1, hits give low values 0.993 | locus YCL011C, strain gbp2, hits give low values 1.01 | locus YCL016C, strain dcc1, hits give low values 1.01 | locus YCL029C, strain bik1, hits give low values 0.963 | locus YCL061C, strain MRC1, hits give low values 0.996 | locus YCL069W, strain vba3, hits give low values 0.998 | locus YCR088W, strain abp1, hits give low values 0.992 | locus YDL005C, strain med2, hits give low values 0.987 | locus YDL035C, strain GPR1, hits give low values 1.03 | locus YDL040C, strain nat1, hits give low values 1 | locus YDL074C, strain BRE1, hits give low values 1.01 | locus YDL101C, strain DUN1, hits give low values 0.991 | locus YDL134C, strain PPH21, hits give low values 1.01 | locus YDL185W, strain tfp1, hits give low values 0.968 | locus YDL192W, strain arf1, hits give low values 0.982 | locus YDR001C, strain nth1, hits give low values 0.994 | locus YDR069C, strain doa4, hits give low values 0.983 | locus YDR101C, strain arx1, hits give low values 0.994 | locus YDR137W, strain rgp1, hits give low values 1 | locus YDR150W, strain NUM1, hits give low values 0.992 | locus YDR159W, strain sac3, hits give low values 0.929 | locus YDR162C, strain NBP2, hits give low values 0.996 | locus YDR195W, strain ref2 0.943 | locus YDR297W, strain sur2, hits give low values 0.993 | locus YDR318W, strain mcm21, hits give low values 0.981 | locus YDR334W, strain swr1, hits give low values 0.992 | locus YDR335W, strain msn5, hits give low values 1.06 | locus YDR388W, hits give low values 0.972 | locus YDR392W, strain spt3, hits give low values 0.875 | locus YDR502C, strain sam2, hits give low values 0.999 | locus YEL003W, strain gim4, hits give low values 0.992 | locus YEL037C, strain rad23, hits give low values 0.998 | locus YEL061C, strain CIN8 (second series), hits give low values 1 | locus YEL061C, strain CIN8, hits give low values 0.996 | locus YER015W, strain faa2, hits give low values 0.999 | locus YER016W, strain bim1, hits give low values 0.997 | locus YER110C, hits give low values 0.976 | locus YER111C, strain swi4, hits give low values 0.998 | locus YER155C, strain BEM2 (second series), hits give low values 0.976 | locus YER155C, strain BEM2, hits give low values 1 | locus YER167W, strain BCK2, hits give low values 1.02 | locus YFR010W, strain ubp6, hits give low values 0.995 | locus YGL078C, strain dbp3, hits give low values 1 | locus YGL086W, strain mad1, hits give low values 1.01 | locus YGL167C, strain pmr1, hits give low values 1 | locus YGL173C, strain kem1, hits give low values 0.987 | locus YGL227W, strain vid30, hits give low values 0.991 | locus YGL240W, strain doc1, hits give low values 0.999 | locus YGL248W, strain PDE1, hits give low values 1 | locus YGL253W, strain hxk2, hits give low values 1 | locus YGR078C, strain PAC10, hits give low values 0.997 | locus YGR135W, strain pre9, hits give low values 1 | locus YGR229C, strain SMI1, hits give low values 1.04 | locus YGR252W, strain gcn5, hits give low values 1.13 | locus YHR013C, strain ard1, hits give low values 1.01 | locus YHR027C, strain rpn1, hits give low values 1.01 | locus YHR030C, strain SLT2, hits give low values 1 and 1.05 | locus YHR079C, strain IRE1 (second series), hits give low values 0.977 | locus YHR079C, strain IRE1, hits give low values 1.03 | locus YHR094C, strain hxt1, hits give low values 0.974 | locus YHR129C, strain ARP1, hits give low values 0.992 | locus YHR142W, strain chs7, hits give low values 1.02 | locus YHR200W, strain rpn10, hits give low values 0.992 | locus YIL066C, strain RNR3, hits give low values 0.994 | locus YIL073C, strain SPO22, hits give low values 0.9 | locus YIL125W, strain kgd1, hits give low values 0.991 | locus YIR030C, strain dcg1, hits give low values 0.99 | locus YJL092W, strain hpr5, hits give low values 0.999 | locus YJL095W, strain BCK1 (second series), hits give low values 0.998 | locus YJL095W, strain BCK1, hits give low values 0.993 and 1.05 | locus YJL115W, strain asf1, hits give low values 0.99 | locus YJL129C, strain trk1, hits give low values 0.985 | locus YJL134W, strain LCB3, hits give low values 0.997 | locus YJL154C, strain vps35, hits give low values 0.994 | locus YJL164C, strain tpk1, hits give low values 1.01 | locus YJL166W, strain qcr8, hits give low values 1.01 | locus YJL168C, strain set2, hits give low values 0.975 | locus YJL187C, strain SWE1 (second series), hits give low values 0.946 | locus YJL187C, strain SWE1, hits give low values 0.993 | locus YJR043C, strain POL32, hits give low values 0.999 | locus YJR066W, strain TOR1, hits give low values 0.957
